Source: PubChem BioAssay AID2284330 (EPA ToxCast)
Results filed as inconclusive are left out. The source made the active and inactive calls. The calls were made as follows: active = hit-call score of the fitted dose curve at least 0.9, where 1 is the maximum; inconclusive = response in the unintended direction; inactive = score below 0.9.

Test system: frog Glucocorticoid Receptor (GR), gene 397897
Assay: ATG_frGR_EcoTox2: Attagene TRANS-FACTORIAL EcoTox-2 HepG2 Assay for frog Glucocorticoid Receptor (GR)
Protocol: ATG_EcoTox2 is a cell-based, multiplexed assay created by modifying the existing Attagene TRANS-FACTORIAL system to include a panel of nuclear receptors from some or all the following species: human (Homo sapiens), african clawed frog (Xenopus laevis), rainbow trout (Oncorhynchus mykiss), japanese medaka (Oryzias latipes), and zebrafish (Danio rerio). The ECOTOX2-FACTORIAL format uses HepG2, a human liver cell line, with measurements taken at 24 hours after chemical dosing in a 24-well plate. ATG_frGR_EcoTox2 is one of 29 assay components calculated in the ATG_EcoTox2 assay. It is designed to make measurements of mRNA induction, a form of inducible reporter, as detected with fluorescence intensity signals by Reverse transcription polymerase chain reaction (RT-PCR) and Capillary electrophoresis technology.The assay endpoint ATG_frGR_EcoTox2 was analyzed in the positive analysis fitting direction relative to DMSO as the negative control and baseline of activity. Using a type of inducible reporter, measures of mRNA for gain-of-signal activity can be used to understand the reporter gene at the transcription factor-level as they relate to the gene for glucocorticoid receptor. Furthermore, this assay endpoint can be referred to as a primary readout, because this assay has produced multiple assay endpoints where this one serves a reporter gene function. […]
Human liver HepG2 cells are transiently transfected with multiple reporter transcription units (MRTUs) in 6-well plates using FuGene 6 reagent (Roche; 3 ml FuGene/1 mg DNA). […] A major difference between the CIS and TRANS system is that in CIS activities of endogenous TFs are measured, whereas the TRANS assay evaluates changes in activities of exogenous, chimeric NR-Gal4 proteins. […] The fragments were purified using Qiaquick PCR columns (Qiagen), analyzed on an ABI 3130xL genetic analyzer (Applied Biosystems) with peak positions identified by using a set of X-rhodamine (ROX)-labeled MapMarker1000 molecular weight standards (BioVentures). […]

SMILES	outcome
O=P(Oc1ccccc1)(Oc1ccccc1)Oc1ccccc1	inactive
O=S(=O)(O)C(F)(F)C(F)(F)C(F)(F)C(F)(F)C(F)(F)C(F)(F)F	inactive
CCCCOCN(C(=O)CCl)c1c(CC)cccc1CC	inactive
